# Reference: PubChem BioAssay AID588689 (Southern Research Specialized Biocontainment Screening …, 2011)
# In all, about 340,000 compounds went through this assay and about 1,000 (0.29%) were called active. Cut-off read from the data, not from the text of the source: inconclusive = inhibition above about 29% without an active follow-up result; inactive = below that. These entries were drawn from the full list. Measured potencies and affinities stand elsewhere.
# Target: Genome polyprotein (Dengue virus type 2 (strain 16681-PDK53)) (UniProt P29991)
# Experiment: flavivirus cap methylation enzyme inhibition – biochemical, confirmation dose response, primary screen (AID 588689)
# Conditions: Dengue-2 NS5 methyltransferase capping enzyme assay, at 25 µM, stronger effect = higher value
# [1] = measured here: pilot screen replicate inhibition
SMILES,inhibition,inhibition [1] [%]
O=C(O)c1ccc(-c2ccco2)n1Cc1ccccc1,4.75% (inactive),
O=C(CN1CCN(Cc2ccc(F)cc2)CC1)Nc1ccccc1F,1.36% (inactive),
CCN(C(=O)CSc1nc2ccccc2c(=O)n1CCOC)C1CCS(=O)(=O)C1 (centres undefined),1.48% (inactive),
CC(C)c1cccc(-c2ccc3c(c2)S(=O)(=O)c2cccc(C(=O)NCc4ccccc4)c2C3=O)c1,-6.42% (inactive),
O=C1c2ccc(-c3ccc(F)cc3OCc3ccccc3)cc2S(=O)(=O)c2cccc(C(=O)N3CCCC3)c21,8% (inactive),
CC(C)c1cccc(-c2ccc3c(c2)S(=O)(=O)c2cccc(C(=O)NC4CCCC4)c2C3=O)c1,-4.92% (inactive),
COc1ccc(NC(=O)c2cccc3c2C(=O)c2ccc(-c4ccc(F)cc4OCc4ccccc4)cc2S3(=O)=O)cc1,-0.7% (inactive),
O=C(OCCN1CCCCC1)c1ccccc1Cl,7.44% (inactive),
CN(CC(=O)Nc1cccc(F)c1)CC(=O)N1CCCCC1,6.98% (inactive),
COc1ccc(CN2CC(C(=O)NCCC(C)C)CC2=O)cc1 (centres undefined),6.67% (inactive),
CC(C)(C)C(=O)NCCCc1ccccc1,-0.68% (inactive),
COc1cc(/C=C2\C(=O)NN(c3ccccc3)C2=O)cc([N+](=O)[O-])c1O,26.6% (inactive),
CCOc1cc(/C=C2/NC(=O)NC2=O)cc([N+](=O)[O-])c1O,22.9% (inactive),
CCOc1cc(/C=C2\NC(=O)NC2=O)cc([N+](=O)[O-])c1O,71.9% (inactive),
COc1cc(/C=C2\C(=O)NN(c3ccc(C)cc3)C2=O)cc([N+](=O)[O-])c1O,17.9% (inactive),
COc1cc(/C=C2/C(=O)NN(c3ccc(Cl)cc3)C2=O)ccc1OC(=O)c1ccco1,15.2% (inactive),
COc1cc(/C=C2\C(=N)N3N=C(S(C)(=O)=O)SC3=NC2=O)ccc1OC(=O)c1ccco1,-59.7% (inactive),
COc1cc(/C=C2/C(=O)NN(c3cccc(F)c3)C2=O)ccc1OC(=O)c1ccco1,23% (inactive),
CCOc1cc(/C=C2/C(=O)N(c3ccccc3)N=C2C)ccc1OC(=O)c1ccco1,19.1% (inactive),
Cc1cc(C)c(NC(=O)c2ccc3c(c2)NC(=O)C(C)S3)c(C)c1 (centres undefined),-0.76% (inactive),
O=S(=O)(NCCc1ccc(F)cc1)c1ccc(F)cc1Br,-1.99% (inactive),-0.92
CCCCCC(=O)NNC1=NCC(Cc2cccc(Cl)c2)S1 (centres undefined),-9.62% (inactive),
CCN(Cc1cnn(C)c1)Cc1nc(Cc2ccccc2Cl)no1,-2.18% (inactive),

SMILES,inhibition,inhibition [1] [%]
CCCCN1C(=O)/C(=C2\SC(N3CCCCC3)=NC2=O)c2ccccc21,1.1% (inactive),
O=C(NCc1ccccc1)c1cccc(S(=O)(=O)N2CCCCC2)c1,-8.7% (inactive),
COc1ccc(OC)c(/C=N/NC(=O)c2ccncc2)c1,-7.07% (inactive),
CCc1ccccc1N(CC(=O)OC)S(C)(=O)=O,3.12% (inactive),
O=C1OC(c2ccccc2)(c2ccccc2)c2ccccc21,-6.99% (inactive),
O=C1OC(c2ccccc2)(c2ccc(O)cc2)c2ccccc21 (centres undefined),0.78% (inactive),
O=C1OC2(c3ccccc31)c1ccccc1-c1ccccc12,8.53% (inactive),
Cc1cc(O)ccc1C1(c2ccc(O)cc2C)OC(=O)c2ccccc21,-9.01% (inactive),
CC1CCCN(C(=O)c2nn(C)c3c2CS(=O)(=O)c2ccccc2-3)C1 (centres undefined),-6.35% (inactive),
COc1ccc(/C=C/C(=O)NC(C)(C)C)cc1S(=O)(=O)N1CCOCC1,3.24% (inactive),
O=C(Nc1ccc2oc(=O)ccc2c1)c1cc([N+](=O)[O-])ccc1N1CCOCC1,-4.64% (inactive),
Cc1ccc(OC(C)C(=O)N2CC(=O)Nc3ccccc32)cc1 (centres undefined),1.78% (inactive),
C[C@@H]1CN([C@@H](C)CO)C(=O)Cc2cc(NC(=O)Nc3ccc(F)cc3)ccc2O[C@@H]1CN(C)Cc1ccc(Cl)c(Cl)c1,-10.3% (inactive),
Cc1nc(SCC(=O)NC(C)(C)C)c2c(-c3cccs3)csc2n1,-9.82% (inactive),
COc1ccc(N2CCN(C(c3nnnn3C3CCCC3)C(C)C)CC2)cc1 (centres undefined),-0.74% (inactive),
Cc1ccc(C)n1Cc1ccccc1Cl,-24.6% (inactive),
C=CCNC(=O)COc1c(C)ccc(C)c1C,-2.27% (inactive),
CCOC(=O)N1CCC(N2C(=O)c3ccc(C(=O)NCCC(C)C)cc3C2=O)CC1,-0.65% (inactive),
O=C(O)c1ccc(NC(=O)C(c2ccccc2)c2ccccc2)cc1,-5.43% (inactive),
O=C(Nc1ccc(C(=O)c2ccc(C(=O)O)c(C(=O)O)c2)cc1)c1ccccc1,6.21% (inactive),
NC1=NN(c2c(Cl)cc(Cl)cc2Cl)C(=O)C1,-5.65% (inactive),
CC(C)(C)C(=O)NC1=NN(c2c(Cl)cc(Cl)cc2Cl)C(=O)C1,6.11% (inactive),
CC(C)/C=C/C(=O)N1CCC(N2CCC(C(=O)NCC3CCCO3)CC2)CC1 (centres undefined),6.04% (inactive),

SMILES,inhibition,inhibition [1] [%]
O=C(NCc1ccccn1)c1cccc(S(=O)(=O)N2CCc3ccccc32)c1,5.83% (inactive),
O=C(Nc1ccc(O)cc1C(=O)O)c1ccc2c(c1)C(=O)N(Cc1ccco1)C2=O,-4.89% (inactive),
Cc1c(NC(=O)c2ccc3c(c2)C(=O)N(Cc2ccco2)C3=O)cccc1C(=O)O,6.25% (inactive),
O=C1CSC(=S)N1/N=C/c1ccc2c(c1)OCCO2,-7.17% (inactive),
Cc1ccc(OCC(=O)NCCNC(=O)c2cnccn2)cc1C,-4.45% (inactive),
Oc1c(C(Nc2ccccn2)c2cccnc2)cc(Cl)c2cccnc12 (centres undefined),-1.46% (inactive),
COc1ccccc1C(NC(C)=O)c1cc(Cl)c2cccnc2c1O (centres undefined),-1.32% (inactive),
CCOCCSc1n[nH]c(=O)n1CCc1ccccc1,0.65% (inactive),
CCCCC1=CC2=CC(=O)C(C)(OC(=O)C3CCCC3)C(=O)C2=CO1 (centres undefined),-4.96% (inactive),
COC(=O)CCCC1=CC2=CC(=O)C(C)(OC(=O)C3CCCC3)C(=O)C2=CO1 (centres undefined),-2.4% (inactive),
O=C(Nc1ccccc1N1CCCCC1)C1CC(=O)N(c2ccccc2F)C1 (centres undefined),-1.45% (inactive),
COCCNc1nc2ccccc2n2cnnc12,-9.27% (inactive),
O=[N+]([O-])c1cc(Br)c(Nc2ccccc2)c([N+](=O)[O-])c1,5.88% (inactive),
N#Cc1c2ccc([N+](=O)[O-])cc2[n+]([O-])n1-c1ccccc1,15.2% (inactive),
CCO[C@H]1OC(C(=O)N2CCN(C)CC2)=C[C@@H](c2ccc(C(F)(F)F)cc2)[C@@H]1CCCO,-3.14% (inactive),
CC1=NN(C(N)=S)C(=O)C1N=Nc1c(C)cc(C)cc1C (centres undefined),-2.39% (inactive),
CC1=NN(C(N)=S)C(=O)C1N=Nc1ccc(Br)cc1 (centres undefined),7.71% (inactive),
Cc1ccc(Sc2c(C)[nH]n(C(C)(C)C)c2=O)cc1,-4.77% (inactive),2.59
Cc1ccc(Sc2sc(=O)n(C)c2S(=O)(=O)c2ccc(C)cc2)cc1,-2.3% (inactive),
CCOc1ccc(OCc2ccc(C(=O)N(CC)CC)cc2)cc1,-20% (inactive),
CCn1c(CSc2nnc(-c3ccncc3)n2C)nc2cc(C(=O)O)ccc21,7.11% (inactive),
CCn1c(CSc2nccn2C)nc2cc(C(=O)O)ccc21,1.61% (inactive),
O=C(CCn1c(=O)oc2ccc(Cl)cc21)NCCCN1CCOCC1,-12.3% (inactive),

SMILES,inhibition,inhibition [1] [%]
CCOc1ccc2nc(SCC(=O)NC3CCCc4ccccc43)sc2c1 (centres undefined),-8.65% (inactive),
O=C1NC2(CCCCCC2)Cc2ccccc21,-4.23% (inactive),
Cc1cc(SCC(=O)Nc2ccccc2)n2ncc(-c3ccccc3)c2n1,-3.11% (inactive),
Cc1ccc(NC(=O)c2ccc(-n3cccn3)c([N+](=O)[O-])c2)cc1,0.68% (inactive),
O=C1c2ccccc2C(O)(c2ccccc2)N1c1ccncc1 (centres undefined),-5.22% (inactive),
Cc1ccc(N2C(=O)c3ccccc3C2(O)c2ccccc2)cc1 (centres undefined),-0.39% (inactive),
CC1CN(C(=O)c2nn(C)cc2[N+](=O)[O-])CC(C)O1 (centres undefined),-1.37% (inactive),
CCCCn1c(-c2cccnc2)nc2cc3[nH]c(=O)c(C(C)C)nc3cc21,4.01% (inactive),
COc1ccccc1OCC#CCSc1ncccn1,-53.6% (inactive),
C#CCN(C[C@H]1[C@H](OC(=O)Nc2cccs2)[C@H](OC(=O)Nc2cccs2)C[C@H]2C(=O)N(c3ccccc3)C(=O)[C@@H]12)S(=O)(=O)c1ccc(C)cc1,2.32% (inactive),
COc1ccc(S(=O)(=O)/C(C#N)=C/Nc2cccc(F)c2)cc1,-2.28% (inactive),
Cc1ccc(NC(=O)/C(C#N)=N/Nc2ccc(C(=O)O)cc2)c(C)c1,3.18% (inactive),
Cc1ccc(F)c(NC(=O)CCc2ccccc2)c1,-5.56% (inactive),
Cc1ccc(C)c2[nH]c(=O)c(CCNS(=O)(=O)c3ccccc3)cc12,-0.7% (inactive),
COc1cc(/C=C2\SC(=S)N(Nc3ccccc3)C2=O)cc(OC)c1OC,-1.38% (inactive),
COc1cc(/C=C2\SC(=S)N(CCC(=O)Nc3ccccc3)C2=O)cc(OC)c1OC,0% (inactive),
Cc1ncsc1CCOC(=O)C12CC3CC(CC(C3)C1)C2,-12.1% (inactive),
CCOC(=O)c1c(C)nc(C)c(C(=O)OCC)c1-c1ccc(OC)cc1,0.8% (inactive),
O=C(NC(Cc1c[nH]c2ccccc12)C(=O)Nc1ccc(OC(F)(F)F)cc1)c1cccs1 (centres undefined),-0.91% (inactive),
O=C1C(=O)c2c(ccc3ccccc23)-c2ccccc21,8.87% (inactive),
O=C1C=C(O)c2cccc(O)c2C1=O,10.9% (inactive),
COc1cc(C2CC(=O)c3c(O)cc(O)cc3O2)ccc1O (centres undefined),-4.19% (inactive),
COc1c(CC=C(C)C)cc(C2CC(=O)c3c(O)cc(O)cc3O2)cc1CC=C(C)C (centres undefined),1.45% (inactive),
